Among the data in PubChem BioAssay are growth inhibition, inhibition and outcome values, retold here.

The inhibition is the relative decrease from the control value, in per cent.

Test [1] is described as follows: antimalarial activity against Dd2 strain (AID 2302;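 active = growth inhibition above 50% at the single 2 µM test dose, taken to imply half-maximal potency below 2 µM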;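 also: 0% = DMSO untreated growth and 100% = chloroquine plus artemisinin killed control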). Conditions: P. falciparum Dd2 in RBCs, LDH growth readout, 72 h; at 2 µM; stronger effect = higher value.
Test [2] in a line: HepG2 cytotoxicity, primary screen, cytotoxicity control for P. falciparum antimalarial project, cell-based, ATP luminescence (AID 2303;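 active = inhibition above 50%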;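 also: 0% = DMSO wells and 100% = digitonin-killed cells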). Conditions: HepG2 viability, 24-48 h, at 10 µM, stronger effect = higher value.
Test [3] addresses L-lactate dehydrogenase (Plasmodium falciparum (isolate CDC / Honduras)) (UniProt Q27743). Nature of the test: PfLDH activity inhibition – cell lysate, 3D7 strain, counter-screen for P. falciparum growth inhibition project (AID 2304).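 Also: 0% = vehicle and 100% = reference inhibitor.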 Conditions: P. falciparum 3D7 crude extract, LDH APAD/NBT absorbance; at 2 µM; stronger effect = higher value. On the technique in general: A counterscreen serves to expose hits that act by an unwanted route or on another target.

Test [4] in a line: inhibition of 3D7 malaria parasite growth – strain 3D7 (AID 2306).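 Also: 0% = DMSO wells and 100% = chloroquine plus artemisinin control wells.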 Conditions: P. falciparum 3D7 erythrocytic growth, LDH absorbance, 72 h; at 2 µM; stronger effect = higher value.
Test [5] addresses Calcium-dependent protein kinase 1 (Plasmodium falciparum (isolate 3D7)) (UniProt P62344). Description: PfCDPK1 kinase inhibitors, biochemical, TCAMS library (AID 1159585; cut-off not given, nearly all actives have IC50 up to about 0.98 µM;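 also: inhibitors leave more ATP so luminescence rises with inhibition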). Conditions: recombinant PfCDPK1, Kinase-Glo ATP depletion luminescence.
For test [6], the target named is Plasmodium falciparum protein kinase 6 (PK6, PF3D7_1337100) (UniProt Q8IDW1). Nature of the test: PfPK6 kinase inhibitors, biochemical, TCAMS library (AID 1159586). Conditions: recombinant PfPK6, Kinase-Glo ATP depletion luminescence. A general note: Kinase-Glo measures the ATP left after a reaction by luminescence.
Chain of Plasmodium falciparum protein kinase 6 (PK6, PF3D7_1337100) (Q8IDW1 1-305): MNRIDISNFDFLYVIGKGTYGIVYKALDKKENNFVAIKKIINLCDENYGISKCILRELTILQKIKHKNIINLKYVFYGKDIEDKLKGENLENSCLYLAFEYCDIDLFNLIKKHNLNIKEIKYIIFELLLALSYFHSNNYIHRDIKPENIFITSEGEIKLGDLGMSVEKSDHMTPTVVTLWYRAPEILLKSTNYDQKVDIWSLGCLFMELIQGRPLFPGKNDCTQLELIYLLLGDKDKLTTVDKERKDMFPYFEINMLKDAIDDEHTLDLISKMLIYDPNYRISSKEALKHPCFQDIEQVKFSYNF
Test [7] deals with Protein kinase 7 (PK7), Plasmodium falciparum 3D7 (PF3D7_0213400) (UniProt Q7YTF7). Nature of the test: inhibition of Plasmodium PK7 catalytic activity – biochemical, TCAMS antimalarial set, Kinase-Glo luminescence (AID 1159587). Conditions: recombinant PfPK7, Kinase-Glo ATP depletion luminescence.
Chain of Protein kinase 7 (PK7), Plasmodium falciparum 3D7 (PF3D7_0213400) (Q7YTF7 1-343): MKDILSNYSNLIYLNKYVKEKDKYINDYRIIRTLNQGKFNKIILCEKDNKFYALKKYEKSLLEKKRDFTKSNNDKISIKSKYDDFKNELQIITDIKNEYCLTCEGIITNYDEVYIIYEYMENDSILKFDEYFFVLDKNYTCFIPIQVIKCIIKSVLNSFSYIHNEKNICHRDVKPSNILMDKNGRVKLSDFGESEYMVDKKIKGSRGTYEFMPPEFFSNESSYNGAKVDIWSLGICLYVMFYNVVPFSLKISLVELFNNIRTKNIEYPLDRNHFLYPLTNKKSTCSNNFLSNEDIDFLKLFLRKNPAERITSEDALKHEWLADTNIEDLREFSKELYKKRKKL
Test [8] addresses Calcium-dependent protein kinase 4 (Plasmodium falciparum (isolate 3D7)) (UniProt Q8IBS5). Description: PfCDPK4 kinase inhibitors, biochemical, TCAMS library (AID 1159588; cut-off not given, nearly all actives have IC50 up to about 0.91 µM). Conditions: recombinant PfCDPK4, Kinase-Glo ATP depletion luminescence.

Unmarked numbers belong to inactive results. For part of these data: Entries with a potency or affinity are not part of this list. Calls of active or inactive are those of the source. Unless noted, no rule for the calls is given here.

Chain of L-lactate dehydrogenase (Plasmodium falciparum (isolate CDC / Honduras)) (Q27743 whole entry, looked up): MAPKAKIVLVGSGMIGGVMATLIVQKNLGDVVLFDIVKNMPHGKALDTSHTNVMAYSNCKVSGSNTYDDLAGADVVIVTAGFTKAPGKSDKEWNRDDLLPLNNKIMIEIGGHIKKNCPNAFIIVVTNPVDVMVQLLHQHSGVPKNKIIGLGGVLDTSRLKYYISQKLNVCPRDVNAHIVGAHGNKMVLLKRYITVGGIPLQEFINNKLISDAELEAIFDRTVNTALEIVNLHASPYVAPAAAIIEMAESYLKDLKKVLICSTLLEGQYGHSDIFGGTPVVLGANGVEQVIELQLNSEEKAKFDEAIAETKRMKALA
Chain of Calcium-dependent protein kinase 1 (Plasmodium falciparum (isolate 3D7)) (P62344 whole entry, looked up): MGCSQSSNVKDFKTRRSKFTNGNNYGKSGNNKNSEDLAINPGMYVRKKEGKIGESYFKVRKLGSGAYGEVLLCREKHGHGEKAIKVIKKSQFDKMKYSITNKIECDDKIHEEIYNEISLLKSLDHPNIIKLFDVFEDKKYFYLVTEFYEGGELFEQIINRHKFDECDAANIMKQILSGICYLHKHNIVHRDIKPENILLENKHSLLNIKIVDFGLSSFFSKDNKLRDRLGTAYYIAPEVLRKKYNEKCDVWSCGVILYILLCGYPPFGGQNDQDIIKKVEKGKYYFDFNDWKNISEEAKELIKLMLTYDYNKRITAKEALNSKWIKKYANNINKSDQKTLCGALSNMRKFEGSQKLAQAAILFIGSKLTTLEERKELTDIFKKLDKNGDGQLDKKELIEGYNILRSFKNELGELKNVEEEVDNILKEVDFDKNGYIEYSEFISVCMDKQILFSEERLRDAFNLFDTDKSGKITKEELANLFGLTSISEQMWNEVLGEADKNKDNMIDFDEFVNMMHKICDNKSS
Chain of Calcium-dependent protein kinase 4 (Plasmodium falciparum (isolate 3D7)) (Q8IBS5 whole entry, looked up): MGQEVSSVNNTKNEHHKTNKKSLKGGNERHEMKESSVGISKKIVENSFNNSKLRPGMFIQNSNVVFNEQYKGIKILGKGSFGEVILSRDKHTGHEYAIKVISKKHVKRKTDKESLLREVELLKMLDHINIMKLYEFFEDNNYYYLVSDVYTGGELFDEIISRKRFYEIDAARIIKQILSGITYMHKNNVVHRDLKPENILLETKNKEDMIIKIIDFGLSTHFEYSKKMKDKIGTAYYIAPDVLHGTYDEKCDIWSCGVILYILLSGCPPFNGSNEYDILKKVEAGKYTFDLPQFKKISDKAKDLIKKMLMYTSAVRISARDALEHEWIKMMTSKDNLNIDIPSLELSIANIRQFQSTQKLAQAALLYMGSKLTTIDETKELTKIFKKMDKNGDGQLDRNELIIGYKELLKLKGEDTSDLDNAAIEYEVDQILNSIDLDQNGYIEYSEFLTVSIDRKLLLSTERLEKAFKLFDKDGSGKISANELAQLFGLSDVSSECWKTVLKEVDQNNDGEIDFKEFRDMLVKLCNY

As to `Oc1ccccc1-c1nc2cccnc2n1CCc1cccc(C(F)(F)F)c1`, the growth inhibition in test [1] is 36%; in test [4] it was 93% (active). For the same compound, the figures for the inhibition in test [2] and in test [3] were 4% and -1%, respectively. The outcome in test [5], in test [6], in test [7] and in test [8] was inactive.
On to `NC1CCCN(Cc2cccc(-c3ccc(-c4nc5ccccc5[nH]4)cc3)c2)C1` (stereo not drawn), for which the growth inhibition in test [1] is 73% (active); in test [4], 101% (active). Also, the inhibition in test [2] was 25%; in test [3], -6%. The outcome in test [5], in test [6], in test [7] and in test [8] was inactive.
`CN1CCN(CCCSc2ccc3c(c2)ncn3-c2cc(OCc3ccccc3C(F)(F)F)c(C(N)=O)s2)CC1`: the growth inhibition in test [1] was 86% (active); in test [4], 101% (active). Besides, the inhibition in test [2] was 28%; in test [3], 8%. In addition, the outcome in test [5], in test [6], in test [7] and in test [8] was inactive.
As to `CC(C)CCOc1ccc(NC(=O)c2cccs2)cc1`, the growth inhibition in test [1] and in test [4] was 95% (active) throughout. In addition, the figures for the inhibition in test [2] and in test [3] were 11% and -3%, respectively. For the same compound, the result in test [5], in test [6], in test [7] and in test [8] was inactive.
With `COC(=O)c1cccc(NC(=O)NC2CCN(c3ccnc(Nc4ccc(F)cc4)n3)C2)c1` (stereo not drawn), the growth inhibition in test [1] is 83% (active); in test [4], 100% (active). The inhibition in test [2] is 5%; in test [3] it was 3%. Moreover, the outcome in test [5], in test [6], in test [7] and in test [8] was inactive.
As to `N#Cc1ccc(NC(=O)c2ccc(C(=O)NCCCCN3CCC(c4ccc5c(c4OCCOC4CCCCO4)CCCC5)CC3)cc2)cc1` (stereo not drawn), the growth inhibition in test [1] was 97% (active); in test [4] it was 99% (active). Further, the results for the inhibition in test [2] and in test [3] were 72% (active) and -6%, respectively. Moreover, the outcome in test [5], in test [6], in test [7] and in test [8] was inactive.
In the case of `N#CCCN1CCN(Cc2cccc(-c3ccc(-c4nc5ccccc5[nH]4)s3)c2)CC1`, the growth inhibition in test [1] was 8%; in test [4], 96% (active). The inhibition was 48% in test [2] and -4% in test [3]. The outcome in test [5], in test [6], in test [7] and in test [8] was inactive.
As to `NC(=O)c1cccc(C(=O)Nc2cccc(-c3cccc(-c4nc5ccccc5[nH]4)c3)c2)c1`, the figures for the growth inhibition in test [1] and in test [4] were 78% (active) and 100% (active), respectively. Moreover, the values for the inhibition in test [2] and in test [3] were 32% and 2%, respectively. Moreover, the result in test [5], in test [6], in test [7] and in test [8] was inactive.
Turning to `Cc1cc(O)c(CNC2CCCCC2)cc1C`, the growth inhibition in test [1] and in test [4] was 95% (active) throughout. The inhibition is 6% in test [2] and -2% in test [3]. The result in test [5], in test [6], in test [7] and in test [8] was inactive.
With `CCN1CCC(N(Cc2ccc(-c3ccc(C(F)(F)F)cc3)cc2)C(=O)Cn2c(CCc3cccc(F)c3F)cc(=O)c3c2CCC3)CC1`, the growth inhibition in test [1] is 85% (active); in test [4], 89% (active). The inhibition in test [2] is 49%; in test [3] it was -1%. Also, the result in test [5], in test [6], in test [7] and in test [8] was inactive.
On to `CN(CCC1CCN(C(=O)/C=C/c2ccc(Cl)c(Cl)c2)CC1)C1CCC(c2c[nH]c3ccccc23)CC1` (stereo not drawn), for which the values for the growth inhibition in test [1] and in test [4] were 9% and 87% (active), respectively. In addition, the inhibition in test [2] is 57% (active); in test [3], -5%. The result in test [5], in test [6], in test [7] and in test [8] was inactive.
For the compound `c1cncc(-c2cccc(CNc3nccc(Nc4ccc(OCCN5CCOCC5)cc4)n3)c2)c1`, the growth inhibition in test [1] is 27%; in test [4] it was 93% (active). Also, the results for the inhibition in test [2] and in test [3] were 1% and -2%, respectively. The outcome in test [5], in test [6], in test [7] and in test [8] was inactive.
In the case of `Clc1ccc(CNc2nc(NCCc3cnc[nH]3)nc(N3CCCC4CCCCC43)n2)cc1` (stereo not drawn), the growth inhibition in test [1] is 100% (active); in test [4], 101% (active). For the same compound, the inhibition in test [2] was 10%; in test [3] it was 4%. Moreover, the result in test [5], in test [6], in test [7] and in test [8] was inactive.
Consider `COc1cc(CN2CCC(C(=O)Nc3ccc(-c4cccc(C)c4)cc3)CC2)ccc1O`, for which the figures for the growth inhibition in test [1] and in test [4] were 85% (active) and 100% (active), respectively. Further, the inhibition in test [2] was 25%; in test [3], 3%. Moreover, the result in test [5], in test [6], in test [7] and in test [8] was inactive.
Regarding `CN1CCCc2ccc(NC(=O)Nc3ccc(-c4ccccc4)cc3)cc2C1`, the growth inhibition in test [1] is 47%; in test [4], 97% (active). The inhibition in test [2] was 23%; in test [3], 0%. Further, the outcome in test [5], in test [6], in test [7] and in test [8] was inactive.
As to `CS(=O)(=O)NCCCNCc1cccc(-c2cccc(-c3nc4ccc(F)cc4[nH]3)c2)c1`, the figures for the growth inhibition in test [1] and in test [4] were 5% and 100% (active), respectively. Besides, the inhibition is 4% in test [2] and -13% in test [3]. The result in test [5], in test [6], in test [7] and in test [8] was inactive.
Turning to `COc1ccc2nc(N(CCCn3ccnc3)C(=O)C=Cc3cccs3)sc2c1`, the figures for the growth inhibition in test [1] and in test [4] were 26% and 92% (active), respectively. Moreover, the inhibition was 8% in test [2] and -3% in test [3]. Also, the result in test [5], in test [6], in test [7] and in test [8] was inactive.
As to `Cc1cccc(-c2ccc3c(c2)CC(NCc2cccc(-n4ccnc4)c2)C3)c1` (stereo not drawn), the growth inhibition was 49% in test [1] and 101% (active) in test [4]. Also, the inhibition is 11% in test [2] and 0% in test [3]. In addition, the outcome in test [5], in test [6], in test [7] and in test [8] was inactive.
`CC1CN(CC(O)Cn2c3ccc(Br)cc3c3cc(Br)ccc32)CC(C)O1` (stereo not drawn): the growth inhibition is 100% (active) in test [1] and 102% (active) in test [4]. Besides, the inhibition in test [2] is -1%; in test [3], 3%. For the same compound, the result in test [5], in test [6], in test [7] and in test [8] was inactive.
Turning to `Cc1cccc2[nH]c(-c3ccc(-c4ccc(NC(=O)Nc5ccc(Cl)cc5)cc4)s3)nc12`, the growth inhibition is 100% (active) in test [1] and 101% (active) in test [4]. Also, the inhibition is 78% (active) in test [2] and 7% in test [3]. The outcome in test [5], in test [6], in test [7] and in test [8] was inactive.
Turning to `C=C(C)CSc1nc2c(c(=O)n1Cc1ccco1)C1(CCCCC1)Cc1ccccc1-2`, the figures for the growth inhibition in test [1] and in test [4] were 68% (active) and 97% (active), respectively. The results for the inhibition in test [2] and in test [3] were 2% and -9%, respectively. Moreover, the result in test [5], in test [6], in test [7] and in test [8] was inactive.
